This is an account of results in ChEMBL document CHEMBL2218924, “A broad activity screen in support of a chemogenomic map for kinase signalling research and drug discovery” (Biochem J, 2013).

Molecules are shown by their SMILES.

Assay [1] addresses Death-associated protein kinase 1 (Homo sapiens) (UniProt P53355). The conditions noted are these: at 10 µM.
In assay [2] the target is Death-associated protein kinase 2 (Homo sapiens) (UniProt Q9UIK4). The settings on record: at 1 µM.
Assay [3] has the same target. The conditions noted are these: at 10 µM.
The target in assay [4] is T1, Discoidin domain-containing receptor 2 (Homo sapiens) (UniProt Q16832).
T1 sequence (whole entry): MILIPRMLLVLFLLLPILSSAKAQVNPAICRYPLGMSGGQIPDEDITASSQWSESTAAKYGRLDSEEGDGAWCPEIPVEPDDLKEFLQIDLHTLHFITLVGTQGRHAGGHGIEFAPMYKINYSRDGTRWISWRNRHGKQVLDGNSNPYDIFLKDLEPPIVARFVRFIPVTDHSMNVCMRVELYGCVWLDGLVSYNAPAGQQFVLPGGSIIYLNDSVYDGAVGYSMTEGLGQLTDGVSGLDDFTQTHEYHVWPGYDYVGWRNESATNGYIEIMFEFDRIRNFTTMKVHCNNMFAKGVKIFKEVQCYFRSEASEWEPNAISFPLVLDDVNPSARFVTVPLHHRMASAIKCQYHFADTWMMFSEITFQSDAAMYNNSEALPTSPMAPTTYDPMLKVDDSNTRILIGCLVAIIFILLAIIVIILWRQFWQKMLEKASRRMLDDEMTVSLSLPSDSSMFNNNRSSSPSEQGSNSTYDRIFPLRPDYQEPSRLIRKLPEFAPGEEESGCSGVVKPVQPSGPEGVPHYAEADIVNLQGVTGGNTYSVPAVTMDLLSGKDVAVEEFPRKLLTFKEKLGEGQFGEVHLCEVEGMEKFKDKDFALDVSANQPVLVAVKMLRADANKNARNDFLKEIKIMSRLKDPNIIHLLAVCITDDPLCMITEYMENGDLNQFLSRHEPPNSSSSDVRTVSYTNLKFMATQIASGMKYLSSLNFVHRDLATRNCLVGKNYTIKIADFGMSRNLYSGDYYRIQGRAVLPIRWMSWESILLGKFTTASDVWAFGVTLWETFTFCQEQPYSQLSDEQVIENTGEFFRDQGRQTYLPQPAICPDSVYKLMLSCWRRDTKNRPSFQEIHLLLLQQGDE
The settings on record: at 1 µM.

The target of assay [5] is T1, Discoidin domain-containing receptor 2 (Homo sapiens). The settings on record: at 10 µM.
In assay [6] the target is T2, Myotonin-protein kinase (Homo sapiens) (UniProt Q09013).
T2 sequence (whole entry): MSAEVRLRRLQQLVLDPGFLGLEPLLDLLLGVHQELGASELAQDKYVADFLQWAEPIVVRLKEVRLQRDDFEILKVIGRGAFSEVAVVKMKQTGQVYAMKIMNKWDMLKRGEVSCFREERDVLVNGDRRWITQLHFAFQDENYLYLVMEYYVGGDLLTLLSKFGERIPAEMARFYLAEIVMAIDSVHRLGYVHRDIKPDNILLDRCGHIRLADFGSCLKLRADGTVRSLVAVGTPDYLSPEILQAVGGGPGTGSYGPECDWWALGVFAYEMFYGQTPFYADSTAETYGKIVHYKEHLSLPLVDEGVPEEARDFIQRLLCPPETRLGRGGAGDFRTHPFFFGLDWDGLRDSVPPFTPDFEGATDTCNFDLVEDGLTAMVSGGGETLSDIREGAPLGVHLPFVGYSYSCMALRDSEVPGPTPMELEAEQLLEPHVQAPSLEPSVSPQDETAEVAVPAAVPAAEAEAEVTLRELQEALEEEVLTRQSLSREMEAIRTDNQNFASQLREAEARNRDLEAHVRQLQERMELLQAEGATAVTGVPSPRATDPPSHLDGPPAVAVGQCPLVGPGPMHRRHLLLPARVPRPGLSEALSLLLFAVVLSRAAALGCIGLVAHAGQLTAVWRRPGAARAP
The settings on record: at 1 µM.

For assay [7], the target named is T2, Myotonin-protein kinase (Homo sapiens). The settings on record: at 10 µM.
Assay [8] deals with T3, Serine/threonine-protein kinase 17A (Homo sapiens) (UniProt Q9UEE5).
T3 sequence (whole entry): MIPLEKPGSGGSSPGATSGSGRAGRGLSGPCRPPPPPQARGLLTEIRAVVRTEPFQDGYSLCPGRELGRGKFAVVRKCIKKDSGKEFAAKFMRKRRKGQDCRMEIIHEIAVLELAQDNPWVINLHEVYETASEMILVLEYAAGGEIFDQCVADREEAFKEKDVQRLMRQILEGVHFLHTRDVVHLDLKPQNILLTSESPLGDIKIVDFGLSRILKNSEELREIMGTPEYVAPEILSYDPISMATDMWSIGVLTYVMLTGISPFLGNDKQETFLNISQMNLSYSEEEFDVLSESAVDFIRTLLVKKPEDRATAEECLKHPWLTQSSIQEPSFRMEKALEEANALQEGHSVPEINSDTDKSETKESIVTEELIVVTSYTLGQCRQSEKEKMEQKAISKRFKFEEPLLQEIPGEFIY
The conditions noted are these: at 1 µM.

Assay [9] concerns the target T3, Serine/threonine-protein kinase 17A (Homo sapiens). The conditions noted are these: at 10 µM.
For assay [10], the target named is T4, Ephrin type-A receptor 1 (Homo sapiens) (UniProt P21709).
T4 sequence (whole entry): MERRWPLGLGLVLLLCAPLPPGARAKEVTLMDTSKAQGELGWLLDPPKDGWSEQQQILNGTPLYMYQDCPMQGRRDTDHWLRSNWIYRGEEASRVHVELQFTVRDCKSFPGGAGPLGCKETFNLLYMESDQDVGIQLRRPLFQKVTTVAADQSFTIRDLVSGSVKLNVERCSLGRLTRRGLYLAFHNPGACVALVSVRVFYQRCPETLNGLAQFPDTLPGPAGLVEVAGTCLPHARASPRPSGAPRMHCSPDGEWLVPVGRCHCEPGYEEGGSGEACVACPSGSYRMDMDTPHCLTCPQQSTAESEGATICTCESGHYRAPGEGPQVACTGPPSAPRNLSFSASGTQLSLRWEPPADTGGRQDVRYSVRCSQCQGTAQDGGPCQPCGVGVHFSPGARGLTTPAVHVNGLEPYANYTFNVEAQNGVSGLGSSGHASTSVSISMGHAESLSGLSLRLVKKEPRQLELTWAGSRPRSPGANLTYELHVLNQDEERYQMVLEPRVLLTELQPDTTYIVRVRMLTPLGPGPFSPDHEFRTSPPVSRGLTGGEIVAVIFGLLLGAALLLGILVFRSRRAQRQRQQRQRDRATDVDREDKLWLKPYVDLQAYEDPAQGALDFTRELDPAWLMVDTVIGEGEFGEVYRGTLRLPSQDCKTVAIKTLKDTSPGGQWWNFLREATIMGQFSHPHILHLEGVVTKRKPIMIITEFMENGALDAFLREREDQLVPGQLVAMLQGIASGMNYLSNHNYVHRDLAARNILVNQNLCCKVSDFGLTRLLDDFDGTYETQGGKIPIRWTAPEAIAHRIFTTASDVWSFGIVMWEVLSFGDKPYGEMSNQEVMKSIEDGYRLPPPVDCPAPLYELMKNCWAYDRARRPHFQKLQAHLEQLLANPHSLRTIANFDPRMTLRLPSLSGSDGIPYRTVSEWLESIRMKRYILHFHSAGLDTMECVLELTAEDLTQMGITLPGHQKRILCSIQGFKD
The settings on record: at 1 µM.

Assay [11] concerns the target T4, Ephrin type-A receptor 1 (Homo sapiens). The settings on record: at 10 µM.
In assay [12] the target is Ephrin type-A receptor 2 (Homo sapiens) (UniProt P29317). The conditions noted are these: at 1 µM.
Chain of Ephrin type-A receptor 2 (Homo sapiens) (P29317 whole entry): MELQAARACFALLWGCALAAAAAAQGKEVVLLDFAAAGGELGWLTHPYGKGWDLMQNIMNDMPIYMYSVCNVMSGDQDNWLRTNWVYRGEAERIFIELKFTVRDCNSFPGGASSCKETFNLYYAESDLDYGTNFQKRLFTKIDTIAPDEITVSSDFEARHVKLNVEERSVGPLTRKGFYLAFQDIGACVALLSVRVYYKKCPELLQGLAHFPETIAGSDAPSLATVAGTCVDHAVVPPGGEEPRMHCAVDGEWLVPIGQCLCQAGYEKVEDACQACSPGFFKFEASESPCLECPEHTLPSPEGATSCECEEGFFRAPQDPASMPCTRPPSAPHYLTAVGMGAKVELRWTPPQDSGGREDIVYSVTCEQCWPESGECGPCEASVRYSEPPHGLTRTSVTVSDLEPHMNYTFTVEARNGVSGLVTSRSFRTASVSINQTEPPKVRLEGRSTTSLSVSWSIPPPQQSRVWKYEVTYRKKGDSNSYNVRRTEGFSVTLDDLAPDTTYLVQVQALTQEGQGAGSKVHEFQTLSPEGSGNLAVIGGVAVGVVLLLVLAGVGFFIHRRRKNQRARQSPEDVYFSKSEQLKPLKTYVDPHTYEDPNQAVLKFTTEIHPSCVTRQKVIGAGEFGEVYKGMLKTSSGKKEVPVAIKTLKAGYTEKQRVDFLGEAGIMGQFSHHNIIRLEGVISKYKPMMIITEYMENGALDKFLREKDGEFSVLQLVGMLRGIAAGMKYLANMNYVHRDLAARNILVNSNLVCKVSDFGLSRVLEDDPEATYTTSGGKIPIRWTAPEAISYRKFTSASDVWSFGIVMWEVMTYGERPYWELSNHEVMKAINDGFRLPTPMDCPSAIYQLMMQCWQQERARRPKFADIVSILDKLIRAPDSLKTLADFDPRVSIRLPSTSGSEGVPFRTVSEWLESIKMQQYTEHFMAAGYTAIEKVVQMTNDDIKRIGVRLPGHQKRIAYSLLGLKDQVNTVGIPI
Assay [13] shares this target. The settings on record: at 10 µM.
Assay [14] concerns the target T5, Ephrin type-A receptor 3 (Homo sapiens) (UniProt P29320).
T5 sequence (whole entry): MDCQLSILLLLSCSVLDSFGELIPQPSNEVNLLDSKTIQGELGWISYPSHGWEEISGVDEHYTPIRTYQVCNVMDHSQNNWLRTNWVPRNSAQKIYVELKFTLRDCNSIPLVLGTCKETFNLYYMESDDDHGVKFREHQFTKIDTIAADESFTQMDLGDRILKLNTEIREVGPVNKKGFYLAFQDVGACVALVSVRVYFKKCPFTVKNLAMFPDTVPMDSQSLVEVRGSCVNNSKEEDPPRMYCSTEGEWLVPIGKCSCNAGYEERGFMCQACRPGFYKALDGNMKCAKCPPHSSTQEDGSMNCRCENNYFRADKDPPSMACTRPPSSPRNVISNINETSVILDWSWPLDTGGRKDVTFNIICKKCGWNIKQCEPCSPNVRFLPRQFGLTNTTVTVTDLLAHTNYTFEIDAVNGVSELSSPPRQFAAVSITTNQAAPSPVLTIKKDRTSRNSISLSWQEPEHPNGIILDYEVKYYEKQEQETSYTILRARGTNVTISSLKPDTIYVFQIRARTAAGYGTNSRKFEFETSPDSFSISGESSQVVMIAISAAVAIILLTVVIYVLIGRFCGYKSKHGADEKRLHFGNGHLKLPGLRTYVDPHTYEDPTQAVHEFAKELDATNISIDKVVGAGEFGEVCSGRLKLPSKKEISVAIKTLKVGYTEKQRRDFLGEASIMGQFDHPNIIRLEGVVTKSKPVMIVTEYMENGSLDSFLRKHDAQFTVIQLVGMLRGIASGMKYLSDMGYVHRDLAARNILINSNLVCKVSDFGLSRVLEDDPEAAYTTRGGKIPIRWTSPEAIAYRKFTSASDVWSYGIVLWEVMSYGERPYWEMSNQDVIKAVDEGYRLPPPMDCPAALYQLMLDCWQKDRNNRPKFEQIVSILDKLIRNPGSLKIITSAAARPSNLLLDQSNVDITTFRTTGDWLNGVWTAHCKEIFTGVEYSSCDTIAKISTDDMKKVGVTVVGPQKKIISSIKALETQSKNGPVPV
The conditions noted are these: at 1 µM.

The target of assay [15] is T6, Serine/threonine-protein kinase DCLK2 (Homo sapiens) (UniProt Q8N568).
T6 sequence (whole entry): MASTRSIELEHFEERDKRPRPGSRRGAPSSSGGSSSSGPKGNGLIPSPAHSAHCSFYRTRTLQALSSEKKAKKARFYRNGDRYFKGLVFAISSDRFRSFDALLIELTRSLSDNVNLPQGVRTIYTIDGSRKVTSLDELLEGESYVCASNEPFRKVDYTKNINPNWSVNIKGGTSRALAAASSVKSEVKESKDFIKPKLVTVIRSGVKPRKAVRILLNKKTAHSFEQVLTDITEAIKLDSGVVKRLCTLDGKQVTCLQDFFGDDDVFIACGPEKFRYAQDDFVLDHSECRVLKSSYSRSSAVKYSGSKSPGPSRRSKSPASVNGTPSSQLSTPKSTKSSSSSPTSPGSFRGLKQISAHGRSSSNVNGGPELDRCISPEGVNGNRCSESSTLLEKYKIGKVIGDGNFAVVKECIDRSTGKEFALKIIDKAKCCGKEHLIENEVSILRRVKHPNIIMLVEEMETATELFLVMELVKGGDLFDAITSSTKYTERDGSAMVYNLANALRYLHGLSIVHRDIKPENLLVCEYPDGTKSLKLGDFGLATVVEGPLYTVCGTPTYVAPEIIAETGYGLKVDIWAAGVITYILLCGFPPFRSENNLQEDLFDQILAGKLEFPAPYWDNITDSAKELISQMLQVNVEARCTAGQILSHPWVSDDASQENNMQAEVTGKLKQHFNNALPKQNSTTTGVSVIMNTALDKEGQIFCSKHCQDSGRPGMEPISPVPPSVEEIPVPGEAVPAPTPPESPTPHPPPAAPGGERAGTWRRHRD
The conditions noted are these: at 1 µM.

Assay [16] addresses T6, Serine/threonine-protein kinase DCLK2 (Homo sapiens). The settings on record: at 10 µM.
In assay [17] the target is T7, Dual specificity tyrosine-phosphorylation-regulated kinase 2 (Homo sapiens) (UniProt Q92630).
T7 sequence (whole entry): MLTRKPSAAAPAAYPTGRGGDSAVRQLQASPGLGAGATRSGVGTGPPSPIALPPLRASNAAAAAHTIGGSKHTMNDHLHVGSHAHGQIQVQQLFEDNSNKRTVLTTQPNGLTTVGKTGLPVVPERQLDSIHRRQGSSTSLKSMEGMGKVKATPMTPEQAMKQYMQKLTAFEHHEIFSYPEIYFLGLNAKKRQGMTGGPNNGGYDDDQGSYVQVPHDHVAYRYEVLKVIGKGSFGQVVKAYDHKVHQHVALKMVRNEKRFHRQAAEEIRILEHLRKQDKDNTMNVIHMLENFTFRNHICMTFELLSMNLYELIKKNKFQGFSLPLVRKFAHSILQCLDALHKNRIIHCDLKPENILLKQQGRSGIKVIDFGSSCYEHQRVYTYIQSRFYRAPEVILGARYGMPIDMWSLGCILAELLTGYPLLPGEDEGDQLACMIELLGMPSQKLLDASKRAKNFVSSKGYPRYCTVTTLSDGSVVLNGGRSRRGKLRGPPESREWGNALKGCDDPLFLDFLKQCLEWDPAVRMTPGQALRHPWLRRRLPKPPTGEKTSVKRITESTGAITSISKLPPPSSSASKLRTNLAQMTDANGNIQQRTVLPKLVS
The conditions noted are these: at 1 µM.

Assay [18] deals with T7, Dual specificity tyrosine-phosphorylation-regulated kinase 2 (Homo sapiens). The conditions noted are these: at 10 µM.

Chain of Death-associated protein kinase 2 (Homo sapiens) (Q9UIK4 whole entry, looked up): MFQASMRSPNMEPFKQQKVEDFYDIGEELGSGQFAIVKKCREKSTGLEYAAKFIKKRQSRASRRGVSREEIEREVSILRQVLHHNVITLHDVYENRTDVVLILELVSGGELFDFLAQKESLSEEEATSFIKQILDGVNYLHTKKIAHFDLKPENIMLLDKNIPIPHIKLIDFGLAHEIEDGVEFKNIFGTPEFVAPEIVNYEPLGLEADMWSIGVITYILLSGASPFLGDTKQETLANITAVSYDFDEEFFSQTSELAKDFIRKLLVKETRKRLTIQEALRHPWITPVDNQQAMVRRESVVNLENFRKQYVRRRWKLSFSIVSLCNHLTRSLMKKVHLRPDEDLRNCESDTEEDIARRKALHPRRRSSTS
Chain of Death-associated protein kinase 1 (Homo sapiens) (P53355 whole entry, looked up): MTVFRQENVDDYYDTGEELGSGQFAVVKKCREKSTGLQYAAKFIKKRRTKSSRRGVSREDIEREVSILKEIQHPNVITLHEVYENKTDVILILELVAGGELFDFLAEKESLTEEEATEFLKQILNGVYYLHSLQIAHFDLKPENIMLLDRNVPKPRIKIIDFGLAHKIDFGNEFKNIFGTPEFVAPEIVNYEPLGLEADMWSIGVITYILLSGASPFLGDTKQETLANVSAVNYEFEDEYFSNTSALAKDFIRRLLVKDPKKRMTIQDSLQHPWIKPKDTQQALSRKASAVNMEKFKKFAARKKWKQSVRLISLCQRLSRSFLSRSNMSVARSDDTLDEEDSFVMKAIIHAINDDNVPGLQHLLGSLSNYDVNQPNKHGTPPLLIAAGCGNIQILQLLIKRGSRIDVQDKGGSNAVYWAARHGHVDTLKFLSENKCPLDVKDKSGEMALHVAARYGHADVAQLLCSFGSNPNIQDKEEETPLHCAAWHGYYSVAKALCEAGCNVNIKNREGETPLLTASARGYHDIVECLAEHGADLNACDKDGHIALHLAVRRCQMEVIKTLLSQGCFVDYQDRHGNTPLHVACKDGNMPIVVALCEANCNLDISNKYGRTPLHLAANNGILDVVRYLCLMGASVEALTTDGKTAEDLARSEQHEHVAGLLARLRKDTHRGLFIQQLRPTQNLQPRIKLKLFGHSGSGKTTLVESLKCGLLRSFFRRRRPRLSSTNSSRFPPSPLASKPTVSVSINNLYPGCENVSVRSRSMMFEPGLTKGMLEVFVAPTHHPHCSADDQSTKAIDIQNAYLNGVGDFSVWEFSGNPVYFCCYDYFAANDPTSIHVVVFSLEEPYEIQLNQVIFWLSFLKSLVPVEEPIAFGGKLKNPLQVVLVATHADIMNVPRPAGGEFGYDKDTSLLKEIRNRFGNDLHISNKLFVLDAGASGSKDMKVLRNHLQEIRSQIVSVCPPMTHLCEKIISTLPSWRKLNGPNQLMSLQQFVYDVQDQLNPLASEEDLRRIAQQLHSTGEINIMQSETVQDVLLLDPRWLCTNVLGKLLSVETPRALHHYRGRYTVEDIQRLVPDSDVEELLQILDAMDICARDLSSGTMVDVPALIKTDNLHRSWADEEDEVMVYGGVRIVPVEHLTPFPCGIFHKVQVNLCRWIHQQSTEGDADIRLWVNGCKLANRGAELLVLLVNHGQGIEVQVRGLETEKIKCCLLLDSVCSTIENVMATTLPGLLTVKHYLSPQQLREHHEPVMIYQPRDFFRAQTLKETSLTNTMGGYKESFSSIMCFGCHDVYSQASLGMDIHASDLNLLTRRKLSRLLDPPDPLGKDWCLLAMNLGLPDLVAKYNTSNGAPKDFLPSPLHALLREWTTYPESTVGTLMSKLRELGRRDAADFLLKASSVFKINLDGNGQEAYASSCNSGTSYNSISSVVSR

For the compound `N#Cc1cnc2cnc(NCc3cccnc3)cc2c1Nc1ccc(F)c(Cl)c1`, the residual activity in assay [1] came out at 55%; in assay [2], 14%; in assay [3], 2%; in assay [4], 80%; in assay [5], 53%; in assay [6], 100%. The residual activity came out at 69% in [7]; 30% in assay [8]; 32% in assay [9]; 95% in [10]; 79% in [11]; 96% in [12]. Further, the residual activity in assay [13] came to 87%; in assay [14], 96%.

`COc1ccc(OC)c2c(=S)c3ccccc3[nH]c12`: the residual activity in assay [1] turned out to be 93%; in assay [2], 106%; in assay [3] it was 95%; in [15] it was 101%; in assay [16] it was 67%; in [4], 99%. Further, the residual activity in [5] came to 103%; in assay [6] it was 120%; in [7], 87%; in assay [8], 94%; in assay [9], 97%; in assay [17] it was 90%. Also, the residual activity was found to be 66% in assay [18]; 113% in [10]; 88% in assay [11]; 96% in [12]; 101% in assay [13]; 90% in [14].

Broadly, the residual activity is the signal under treatment as a percentage of the control signal.
